Compound activity as filed in PubChem BioAssay.
DRD3 agonist: qHTS of D3 Dopamine Receptor Agonist: qHTS | max activation, % | actives 0.58% (n = 410,000) | D(3) dopamine receptor (Homo sapiens), P35462 | AID 652048, 2013 | D3R DiscoveRx beta-arrestin cells, luminescence, 90 min; in the data active means max activation above about 30%; further: 0% is about no effect
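Cells at 1500/well, incubated overnight, then treated with pinned compounds (dopamine as control) for 90 min at 37 degrees C. DiscoveRx reagent added for 30 - 60 minutes at room temperature; luminescence read.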
D3 antag: qHTS of D3 Dopamine Receptor Antagonist: qHTS. max response, negative = inhibition, %. D3R cells, DiscoveRx beta-arrestin luminescence, antagonist mode; active compounds read low. AID 652054, 2013. actives 2.5% (n = 360,000); in the data active means max response below about -50%; inconclusive means no clear call, values can overlap the other calls; further: on the % scale 0 is the no-effect control and ±100 the full control effect
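Cells expressing the human receptor were seeded at 1500 cells/well, incubated overnight at 37 degrees C in 5% CO2, then exposed to library compounds with dopamine controls for 90 minutes at 37 degrees C before luminescent detection.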
B2AR arrestin: qHTS assay of beta-arrestin-biased ligands of beta2-adrenergic receptor. Beta-2 adrenergic receptor (Homo sapiens), P07550. beta-arrestin recruitment to beta2AR, cell-based reporter. Potency, µM (top dose mostly 46.1 µM), for inactives: at the top dose activation, usual class: activators. actives 0.02% (n = 330,000). AID 492947, 2010; active means well fitted activation curve with a large enough effect; inconclusive means small, poorly fitted or top-dose-only effect;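 further: potency means the concentration at half of the fitted maximal effect; 0% = DMSO controls and full agonism = EC100 isoproterenol or metaproterenol; nearly all actives have a fitted effect of over 65% in size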
TSHR antag: Antagonists of the Thyroid Stimulating Hormone Receptor: HTS campaign; Thyrotropin receptor (Homo sapiens), P16473; TSHR-expressing cells, TSH-stimulated cAMP HTRF, 2 h; active compounds read low; activity change, negative = inhibition, % at 11.5 µM; actives 0.2% (n = 330,000); AID 504810, 2011;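 active means activity change below a set negative limit, meaning inhibition stronger than a set level, cut at about -70% in these data; inconclusive means activity change between two set negative limits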; further: on the % scale 0 is the no-effect control and ±100 the full control effect
Target sequence (P16473 whole entry, looked up): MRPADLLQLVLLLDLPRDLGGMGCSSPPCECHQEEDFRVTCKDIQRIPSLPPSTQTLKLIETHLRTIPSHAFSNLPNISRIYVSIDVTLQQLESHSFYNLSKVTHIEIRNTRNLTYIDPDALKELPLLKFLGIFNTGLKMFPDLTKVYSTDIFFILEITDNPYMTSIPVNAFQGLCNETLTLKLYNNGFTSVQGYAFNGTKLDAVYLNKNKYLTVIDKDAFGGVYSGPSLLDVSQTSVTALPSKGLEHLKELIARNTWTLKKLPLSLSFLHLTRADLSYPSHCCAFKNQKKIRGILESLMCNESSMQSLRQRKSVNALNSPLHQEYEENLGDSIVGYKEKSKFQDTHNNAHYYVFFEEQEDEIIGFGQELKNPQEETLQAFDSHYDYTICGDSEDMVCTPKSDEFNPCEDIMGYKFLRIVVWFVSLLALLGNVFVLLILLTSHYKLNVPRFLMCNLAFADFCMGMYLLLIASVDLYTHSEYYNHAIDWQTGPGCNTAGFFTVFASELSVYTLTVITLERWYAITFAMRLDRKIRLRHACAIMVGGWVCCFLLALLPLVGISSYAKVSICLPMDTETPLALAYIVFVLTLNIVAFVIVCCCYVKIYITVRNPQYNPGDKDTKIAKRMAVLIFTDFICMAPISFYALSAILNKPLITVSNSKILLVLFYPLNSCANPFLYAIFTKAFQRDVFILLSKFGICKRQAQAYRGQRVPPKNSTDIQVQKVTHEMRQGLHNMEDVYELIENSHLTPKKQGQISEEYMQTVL
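Freshly harvested TSHR cells receive pin-tooled compound, then EC80 TSH at 4nM final. After 2 hours at 37 deg C, antibody in lysis buffer and cAMP-d2 are added; 30 minutes at ambient temperature precede the HTRF read.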
Starred values were filed as active, the others as inactive; ? = inconclusive; . = no result given; ! = a repeat was not active. Only some compounds are listed: those with a hit (about 2.9% of all), similar ones and a draw of the others.

SMILES | DRD3 agonist | D3 antag | B2AR arrestin | TSHR antag
COc1ccc(O)c(/C=N/Nc2nc(Nc3ccccc3)nc(-n3nc(C)cc3C)n2)c1 | -39 | -117* | ? | -29
C=CCC1Cc2c(cccc2[N+](=O)[O-])C(CC=C)N1 (stereo not given) | 41* | 8 | 0% | -24
C[C@H]1CN([C@@H](C)CO)C(=O)c2cccc(NS(=O)(=O)c3ccc(F)cc3)c2O[C@H]1CN(C)S(=O)(=O)c1cn(C)cn1 | 1 | 0 | -1% | -4
Cc1ccc2c(c1)C(=C(C#N)C#N)C(=O)N2CCN1CCCCC1 | -13 | -55* | -1% | 2
CC(C)(C)C1CCc2c(C(=O)N/N=C/c3cccs3)csc2C1 (stereo not given) | 32* | ? | 0% | 2
Cc1ccc(CNC(=O)CC2Oc3ccccc3NC2=O)cc1 (stereo not given) | 3 | . | . | .
Cc1cccc(C)c1NC(=O)CN1CCN(CCCC(c2ccc(F)cc2)c2ccc(F)cc2)CC1 | -79 | -79* | 0% | -1
Oc1ccccc1/C=N/Nc1ccnc(SCc2ccccc2)n1 | -17 | -69* | ? | 1
Cn1nnnc1SCC1=C(C(=O)O)N2C(=O)[C@@H](NC(=O)[C@H](O)c3ccccc3)[C@H]2SC1 | 16 | 1 | -1% | 7
CC[C@H]1OC(=O)[C@H](C)[C@@H](O[C@H]2C[C@@](C)(OC)[C@@H](O)[C@H](C)O2)[C@H](C)[C@@H](O[C@@H]2O[C@H](C)C[C@H](N(C)C)[C@H]2O)[C@](C)(O)C[C@@H](C)[C@@H]2N[C@@H](COCCOC)O[C@@H]([C@H]2C)[C@]1(C)O | -8 | . | . | .
COc1ccccc1N1CCN(CCCNC(=O)Nc2ccccc2C)CC1 | -16 | -27 | 0% | 4
COc1ccc(OCC2c3cc(OC)c(OC)cc3CCN2C(=O)c2ccc(F)cc2)cc1 (stereo not given) | -8 | . | . | .
NC(=O)C1CCN(c2nc(-c3cccc(Br)c3)cs2)CC1 | . | . | . | -7
Cc1ccc(-n2ncc3c(N4CCN(c5ccccc5)CC4)ncnc32)c(C)c1 | 36* | 33 | -1% | -49
COc1cc(/C=C/C(=O)c2ccc(Cl)s2)cc(OC)c1O | -46 | ? | -1% | -25
CSc1nc(SCC(=O)NC(c2ccccc2)c2ccccc2)c2c3c(sc2n1)CN(C)CC3 | -8 | -92* | -3% | 3
CCCn1c(CNC(=O)c2cccs2)nc2ccccc21 | -12 | -13 | 0% | -5
Cc1ccc(CN2CCC(CNC(=O)c3cnn(-c4ccccc4)c3C3CCN(C(=O)OC(C)(C)C)CC3)CC2)cc1 | 3 | . | . | .
CCNc1cc2oc(=O)c(CN3CCOCC3)c(C)c2cc1C | -12 | -67* | 0% | 9
Cc1ccccc1CNC(=O)CCCn1c(=O)c2cccn2c2cccnc21 | -8 | . | . | .
OC(COc1ccccc1)CN1CCN(C(c2ccccc2)c2ccccc2)CC1 (stereo not given) | -27 | -95* | 0% | 20
Cc1ccc(NC(=S)NC2CC3CCCC(C2)N3Cc2cccs2)cc1 (stereo not given) | -30 | -71* | 0% | 9
CN1CCN(C(=O)C23CC4CC(C)(CC(C)(C4)C2)C3)CC1 | -21 | -71* | -1% | -6
CCc1nc(-c2cc(S(=O)(=O)N3CCN(c4ccc(F)cc4)CC3)ccc2OC)no1 | 6 | . | . | .
CN(CC(=O)Nc1cc([N+](=O)[O-])ccc1Cl)Cc1ccc(Br)cc1 | -15 | -85* | 0% | 3
SMILES | DRD3 agonist | D3 antag | B2AR arrestin | TSHR antag
CCOc1cc2sc(N3CCC(C(=O)Nc4ccc(C(C)C)cc4)CC3)nc2cc1Br | -4 | . | . | .
CCOc1ccc(N2C(=O)N(Cc3ccc(C)cc3C)c3ccccc3S2(=O)=O)cc1 | -19 | . | . | .
CCOC(=O)Cn1nc(Cc2ccccc2)c2ccccc2c1=O | -7 | -17 | 0% | 29
O=C(c1ccccc1)C1CN(Cc2ccccc2)CCC1(O)c1ccccc1 (stereo not given) | -24 | -29 | 0% | -2
Cc1nc(NC(=O)c2ccc(Br)s2)sc1C(=O)N(C)C | 3 | -69* | 0% | 0
O=C(O)c1ccc(NC2=C/C(=N/S(=O)(=O)c3ccccc3)c3ccccc3C2=O)cc1 | -20 | -92* | 0% | -74*
CCCCn1cc(S(=O)(=O)c2ccc(OC)cc2)c(=O)c2cc(F)c(F)cc21 | -1 | . | . | .
COC(=O)c1ccc(/C=C/c2ccc3cccc(OC)c3n2)cc1 | 31* | 4 | -1% | -14
Clc1ccc(CSc2nc3ncccc3[nH]2)cc1 | -2 | . | . | .
Cc1ccc(CSc2ncc(Cl)c(C(=O)NCCc3ccc(S(N)(=O)=O)cc3)n2)cc1 | 4 | . | . | .
COc1cc(/C=N/NC(=O)c2cc(-c3ccccc3)nc3ccccc23)ccc1O | -9 | 23 | 3% | 11
C#CCOCCOCCOCCNc1nc(N2CCN(C(=O)[C@H]([C@@H](C)O)n3cc(CCCCN)nn3)CC2)nc(N2CCN(C(=O)[C@H](CCCCN)n3cc(CC(C)O)nn3)CC2)n1 (stereo not given in full) | -11 | -52* | 0% | 0
Cc1ccc(CN2C(=O)C(Cc3ccccc3)Nc3ncnc(N4CCOCC4)c32)cc1 (stereo not given) | -9 | -58* | . | .
COCCCNCCCCOc1ccc(Br)cc1Cl | -8 | 0 | -2% | 2
Cc1cccc(C)c1NC(=O)CCCn1c(=O)c2cccn2c2ccccc21 | 11 | . | . | .
CN1C(=O)/C(=C/c2ccc(OCc3ccccc3F)cc2)NC1=S | 1 | 8 | 0% | -70*
Cc1ccc2[nH]c(=O)c(N3CCOCC3)c(-c3ccccc3)c2c1 | 33* | 30 | 0% | 7
CCCNC(=O)c1ccccc1N1CCN(CCCCN2C(=O)C3CCCCN3C2=O)CC1 (stereo not given) | -8 | -72* | 0% | 7
COc1ccc(F)cc1C(=O)C1CCCN(Cc2ccc3c(c2)OCCO3)C1 (stereo not given) | -3 | -105* | -1% | 6
CCOc1ccccc1-n1nnc(-c2nc(-c3ccccc3)no2)c1N | 6 | . | . | .
OCc1cn(Cc2ccc(O)c3ncccc23)cn1 | . | . | -1% | 13
CCOC(=O)c1c(S(=O)(=O)NCC2CCN(CCc3cccs3)CC2)c(C)n(C)c1C | -23 | -83* | 0% | 1
COc1cccc(CNC(=O)c2cnc3c(-c4ccc(F)cc4)c(C)nn3c2C)c1 | -12 | . | . | .
Cc1cccc(NC(=O)c2nc[nH]c2C(=O)N[C@H](C)CO)c1 | 0 | 2 | . | .
O=C1c2cccnc2C(=O)N1Cc1ccc2c(c1)OCO2 | 41* | 22 | 0% | 15
C/C(=C\C(=O)c1ccc(Br)cc1)Nc1cccc(Cl)c1 | 3 | -9 | . | .
CCN1CCCC1CN(Cc1cc2ccc(C)cc2[nH]c1=O)C(=S)Nc1ccc(F)cc1 (stereo not given) | -25 | -82* | 0% | -16
C=C(C)Cn1c(SCC(=O)Nc2cccc(C)c2)nc2sc3c(c2c1=O)CCCC3 | 34* | . | . | .
COC(=O)CN1C(=O)[C@H]2[C@@H](c3ccc(C)o3)N3C(=O)CN(Cc4ccccn4)C(=O)[C@@]3(Cc3ccccc3)[C@H]2C1=O | 39* | 39 | 1% | -7
